# PubChem BioAssay AID2588 (National Center for Advancing Translational Sciences (NCATS), 2010)
# Results filed as inconclusive are left out. Entries that show only a call come without a potency. The source made the active and inactive calls. The call rests on the fitted dose curve; in most records, active means well fitted inhibition curve with a large enough effect; inconclusive means small, poorly fitted or top-dose-only effect, or effect the other way; inactive means flat fitted curve, though single readings scatter.
# Target: Lysosomal acid glucosylceramidase (Homo sapiens) (UniProt P04062)
# Sequence (P04062 whole entry, looked up): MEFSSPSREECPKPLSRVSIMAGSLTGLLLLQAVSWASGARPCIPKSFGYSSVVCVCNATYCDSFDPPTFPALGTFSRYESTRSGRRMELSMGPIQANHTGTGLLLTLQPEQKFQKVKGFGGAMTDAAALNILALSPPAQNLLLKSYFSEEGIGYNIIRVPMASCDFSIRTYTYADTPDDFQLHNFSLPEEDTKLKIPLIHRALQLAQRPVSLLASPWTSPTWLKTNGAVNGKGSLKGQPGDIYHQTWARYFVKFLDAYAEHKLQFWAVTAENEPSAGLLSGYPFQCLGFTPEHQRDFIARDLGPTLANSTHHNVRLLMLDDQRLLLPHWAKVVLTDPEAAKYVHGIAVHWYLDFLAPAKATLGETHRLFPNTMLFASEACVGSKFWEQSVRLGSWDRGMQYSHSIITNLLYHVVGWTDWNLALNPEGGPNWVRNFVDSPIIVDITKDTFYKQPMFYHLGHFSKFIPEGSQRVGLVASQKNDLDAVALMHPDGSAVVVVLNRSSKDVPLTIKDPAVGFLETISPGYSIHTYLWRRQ
# Assay: qHTS Assay for Inhibitors and Activators of N370S glucocerebrosidase as a Potential Chaperone Treatment of Gaucher Disease: Activity in Non-Mutant Spleen Homogenate Using a Red Fluorescent Substrate
# Settings: red fluorogenic substrate GCase activity; series mostly up to 50.2 µM
# Excerpt: NIH Chemical Genomics Center [NCGC]
# NIH Molecular Libraries Probe Production Centers Network [MLPCN]
# Assay Submitter (PI): Wei Zheng
# Glucocerebrosidase (GC) catalyzes the hydrolysis of beta-glucocerebroside to glucose and ceramide in lysosomes. Mutations in the glucocerebrosidase gene result in Gaucher disease, an autosomal recessive lysosomal storage disorder. Many of the mutations encountered in patients with Gaucher disease are missense alterations that may cause misfolding, decreased stability and/or mistrafficking of this lysosomal protein. […] These inhibitors include iminosugar analogs and three non-iminosugar inhibitors identified from a previous HTS of 62,000 compounds with the wild type recombinant enzyme. However, the enhancement of enzyme activity by the chaperone action of an enzyme inhibitor must be balanced against the direct inhibition of the enzyme. An enzyme activator could also function as a chaperone by binding to the enzyme and helping to correct its misfolding and mistrafficking. While activators for GC have not yet been identified, they may have better therapeutic potential than inhibitors. Therefore the discovery and development of chemical activators may provide a new strategy for the chaperone therapy.
# We have optimized a new assay using N370S mutant GC derived from the spleen of a Gaucher patient. […] In addition, the MLPCN compound library has expanded, which increases the chance of finding new and better probes.
# This confirmation assay tests for compound activity in spleen homogenate containing wildtype enzyme using an alternate resorufin-based substrate.
# NCGC Assay Protocol Summary:
# This is a fluorogenic enzyme assay with resorufin-beta-D-glucopyranoside as the substrate and wildtype glucocerebrosidase from human spleen homogenate as the enzyme preparation. Upon the hydrolysis of this fluorogenic substrate, the resulting product, […] which can be detected by a standard fluorescence plate reader. Data were normalized to the controls for basal activity (without enzyme) and 100% activity (with enzyme). The AC50 values were determined from concentration-response data modeled with the standard Hill equation.
# Assay buffer: 50 mM citric acid (titrated with potassium phosphate to pH 5.0), 100 mM potassium chloride, 10 mM sodium chloride, 1 mM magnesium chloride, 0.01% Tween-20.
# 1536-well assay protocol:
# (1) Add 2 ul/well of spleen homogenate (27 ug final)
# (2) Add 23 nL compounds in DMSO solution. The final titration was 0.5 nM to 58 uM.
# (3) Add 2 ul of substrate (1 mM final)
# (4) Incubate at 37C for 40 min.
# (5) Add 2 ul stop solution (1M NaOH and 1M Glycine mixture, pH 10)
# (6) Detect the assay plate in a ViewLux plate reader (PerkinElmer) with Ex=365 nm and Em=440nm.
# Keywords: Glucocerebrosidase, beta-glucosidase, Gaucher Disease, pharmacological chaperone, chaperone therapy, high throughput screening, glucocerebrosidase inhibitor, MLSMR, MLSCN, NIH Roadmap, qHTS and NCGC
row,Compound,Potency
1,O=c1cc(N2CCCCC2)c(-c2ccccc2)nn1Cc1c(Cl)cccc1Cl,inactive
2,O=C(/C=C/c1ccc(O)cc1)c1ccc(O)cc1O,3980 nM (active)
3,COc1cc2c(cc1NC(=O)COC(=O)[C@@H](NC(=O)c1ccccc1)C(C)C)oc1ccccc12,inactive
4,O=S(=O)(c1cccc(C(F)(F)F)c1)N1CCN(c2nc(-c3ccccc3)nc3ccccc23)CC1,8910 nM (active)
5,Cc1cc(C)cc(N(CC(=O)NC2CCCCCC2)S(=O)(=O)c2c(C)[nH]c(=O)[nH]c2=O)c1,631 nM (active)
6,COc1cccc(CN(C)c2nc(-c3cccs3)nc3ccccc23)c1,2000 nM (active)
7,O=S(=O)(c1ccc(F)cc1)N1CCN(c2nc(-c3ccc(F)cc3)nc3cc(Cl)ccc23)CC1,inactive
8,O=S(=O)(c1ccc(Br)cc1)N1CCN(c2nc(-c3cccs3)nc3ccccc23)CC1,794 nM (active)
9,COc1ccc(S(=O)(=O)N2CCN(c3nc(-c4cccs4)nc4ccccc34)CC2)cc1OC,224 nM (active)
10,Cc1cc(C)n2ncc(C(=O)Nc3ccc(Cl)c(Cl)c3)c2n1,inactive
11,Cc1cc(N2CCOCC2)nc2ccc(NC(=O)CCC(=O)NC3CCCCC3)cc12,inactive
12,Cc1ccc(S(=O)(=O)Nc2ccc(C(=O)NCc3ccccc3)cc2)cc1,inactive
13,Cc1ccccc1-c1nccc(NCc2cccs2)n1,14100 nM (active)
14,COc1ccc(S(=O)(=O)N2CCN(c3nc(-c4ccccc4)nc4ccccc34)CC2)cc1,2510 nM (active)
15,COc1cccc(NC(=O)CSc2nc3ccccc3c(=O)n2Cc2cccs2)c1,inactive
16,CCOc1ccc(N(CC(=O)NC2CCCCCC2)S(=O)(=O)c2c(C)[nH]c(=O)[nH]c2=O)cc1,1410 nM (active)
17,CCN(CC)c1ccc(C(=O)Nc2ccc3nc(N4CCOCC4)cc(C)c3c2)cc1,10000 nM (active)
18,COc1cc(OC)cc(C(=O)N[C@H](C(=O)OCC(=O)Nc2cccc(F)c2)C(C)C)c1,inactive
19,O=C(Nc1nccs1)c1ccc(NS(=O)(=O)c2ccc(Cl)cc2)cc1,inactive
20,COc1ccccc1C(=O)COC(=O)c1ccccc1OCC(=O)Nc1ccc(SC(F)F)cc1,inactive
